PTAP TSG101 blk: blocks PTAP/TSG101 interaction to inhibit HIV-1 budding | Q99816 | Fluorescence polarization, FITC-PTAP peptide / Tsg101 binding | Potency, µM (series often up to 115 µM), for the others: at the top dose activity change, negative = inhibition, most hits filed as inhibitors | 340,000 tested, under 10 active | AID 493005; active = well fitted inhibition curve with a large enough effect in the main read-out, with a control signal flat, not every such curve was filed as active; inconclusive = small, poorly fitted or top-dose-only effect, or effect the other way, or a change in a side signal; inactive = no such curve, though single readings can be large or run the other way; note: % of control where 0% means no effect
Target sequence (Q99816 whole entry, looked up): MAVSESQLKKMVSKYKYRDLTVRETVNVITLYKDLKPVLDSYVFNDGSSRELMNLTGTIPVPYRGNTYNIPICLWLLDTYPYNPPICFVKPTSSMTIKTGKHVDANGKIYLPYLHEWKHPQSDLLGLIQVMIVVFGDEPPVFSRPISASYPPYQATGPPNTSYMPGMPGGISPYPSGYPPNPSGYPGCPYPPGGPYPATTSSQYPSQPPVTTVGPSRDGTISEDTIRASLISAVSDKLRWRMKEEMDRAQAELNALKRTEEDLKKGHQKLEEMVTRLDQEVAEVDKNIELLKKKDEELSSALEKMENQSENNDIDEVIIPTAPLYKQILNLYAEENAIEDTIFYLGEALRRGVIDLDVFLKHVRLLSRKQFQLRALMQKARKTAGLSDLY
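FP read-out: FITC-PTAP peptide, 50 nM final, binding Tsg101 binding domain, 10 uM final; 20 min, r.t.; 10 mM HEPES pH 7.5, 0.15 M NaCl, 0.01% Tween 20, 3 mM EDTA, 0.1 mM TCEP.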
KB-3-1 tox: KB-3-1 parental cell cytotoxicity; hit rate 1.4% among 400,000; KB-3-1 viability, CellTiter-Glo ATP luminescence, 72 h; Potency, µM (series often up to 46.1 µM), hits mostly cytotoxic; note: % is set by controls: 0 for no effect and ±100 for the full control effect; nearly all actives have a fitted effect of over 60% in size
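Screening of KB-3-1 cells (DMEM, 10% FBS, phenol-red free) ran from lowest to highest compound concentration; after 72 h at 37 °C viability was read luminescently and curves fitted.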
MCF10A rereplic: DNA re-replication induction in MCF 10a cells; hit rate 2.9% among 350,000; Potency, µM (highest dose often 46.1 µM), for inactives: top-dose activity, positive = re-replication, most hits filed as activators; MCF 10A DNA re-replication, Hoechst nuclear intensity, 48 h; note: % of control where 0% means no effect; nearly all actives have a fitted effect of over 50% in size
PINK1 expr mod: modulators of PINK1 expression. AID 624263. hit rate 0.2% among 410,000. PINK1 immunofluorescence, high-content cytometry, 24 h. Potency, µM (series often up to 76.6 µM), inactives show at the highest dose activation (PINK1 increase), most hits filed as activators; active = well fitted activation curve with a large enough effect; inconclusive = small, poorly fitted or top-dose-only effect; cell line not stated here; note: % of control where 0% means no effect; nearly all actives have a fitted effect of over 65% in size
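Stable cell line, 250 cells/well, 12 h attachment; compounds pinned at 5 concentrations, 24 h; CCCP control. Fixed with nuclear dye, primary antibodies 12 h at 10 degrees C, secondary plus cell stain; laser-scanning cytometer read.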
SW480 rerep: inducers of DNA re-replication in SW480 colon cancer cells; hit rate 1.8% among 340,000; Potency, µM (highest dose often 46.1 µM), inactives show at the top dose re-replication activation, actives largely listed as activators; SW480 DNA re-replication, Hoechst DNA content imaging, 48 h; AID 624297; note: % of control where 0% means no effect; nearly all actives have a fitted effect of over 55% in size
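250 cells/well; 23 nL cpd via pin tool; 48 hr, 37 C, 5% CO2; Hoechst 40 min; imager read of total nuclear intensity, ex 405/em 500-530 nm.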
KB-V1 cytotox: kills drug-selected multidrug resistant KB-V1 cells. KB-V1 MDR cells viability, CellTiter-Glo, 72 h. Potency, µM (highest dose often 46.1 µM), hits mostly cytotoxic. hit rate 3.4% among 400,000. AID 1347076; note: % is set by controls: 0 for no effect and ±100 for the full control effect; nearly all actives have a fitted effect of over 60% in size
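Compound-treated KB-V1 multidrug-resistant cells, 72 h, 37 degrees C; viability by CellTiter-Glo. Fitted qHTS curves give the values.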
* hit, by the source's call; i = inactive; ? = inconclusive; · = not tested or not shown; [ ] = remark or other dose. Shown are actives, neighbours in structure and some others; about 6.8% of the full set was active somewhere. Unless noted, calls come from the whole dose curve; as a rule, active = well fitted curve in the direction sought with a large enough effect; inconclusive = small, poorly fitted or top-dose-only effect, or another doubt; inactive = no such curve, though single readings can be large; an effect the other way counts as inactive or inconclusive. Potency is the fitted concentration of half-maximal effect.

SMILES | PTAP TSG101 blk | KB-3-1 tox | MCF10A rereplic | PINK1 expr mod | SW480 rerep | KB-V1 cytotox
Cc1ccc(Sc2ccc(NC(=O)CCl)cc2)cc1C | 0% | ? | ? | 1% | ? | ?
O=C(CN1C(=O)C2(SCC(=O)N2c2cccc(F)c2)c2ccccc21)NCc1ccccc1Cl (stereo unspecified) | · | i | · | -4% | · | 6.5µM*
CCOC(=O)c1cnc(SCC(=O)Nc2cc(OC)cc(OC)c2)nc1N | -3% | ? | 13% | ? | 0% | 2.3µM*
CNC(=O)c1ccsc1NC(=O)c1ccc(S(=O)(=O)N2CCCc3ccccc32)cc1 | 2% | 8.2µM* | 23% | 3% | 9% | ?
CN1N=C2c3ccccc3CCCC2C1c1ccc(F)cc1 (stereo unspecified) | -5% | i | ? | ? | 21µM* | i
COc1ccc(S(=O)(=O)N2CCCCCC2)cc1C(=O)N(C)CC(=O)Nc1ccc(F)cc1 | -1% | i | 8% | 4% | -349% | i
COc1ccc(NC(=O)c2nnn(Cc3ccccc3C)c2N)c(OC)c1 | · | ? | · | 4% | · | i
CCc1ccc(NC(=O)c2ccc(F)c(S(=O)(=O)NCC3COc4ccccc4O3)c2)cc1 (stereo unspecified) | 6% | ? | 25% | 22% | 7% | 3.3µM*
COc1cc(C)c(CN2CCOc3ccc(C(O)c4cccnc4)cc3C2)cc1C (stereo unspecified) | · | · | · | 0% | · | ·
CCN(CC)c1ccc(NC(=O)c2cnn(-c3ccccc3)c2-n2cccc2)c(C)c1 | · | ? | · | 1% | · | i
COc1ccccc1CNC(=O)c1ccc(C)c(-n2cnc3cccnc32)c1 | · | i | · | -1% | · | i
O=C(Cn1c(-c2cccs2)cc2ccccc21)N1CCN(c2ccccc2F)CC1 | · | i | · | -2% | · | i
COc1cc(-c2ccc3sc(-c4ccsc4)c(C#CCO)c3c2)cc(OC)c1OC | 3% | i | 12µM* | 19% | 0% | i
Cc1nc(N2CCN(Cc3ccc4c(c3)OCO4)CC2)nc2c1C(=O)CC(c1ccco1)C2 (stereo unspecified) | -1% | ? | 20% | -2%[38.3 µM] | 17% | ?
COC(=O)/C=C1/SC(=Nc2ccc(C)cc2C)NC1=O | -1% | i | ? | 3% | -2% | i
Cc1ccc(NC(=O)CN2C(=O)c3cccnc3Oc3ccc(Cl)cc32)cc1 | · | i | · | 1% | · | i
Cc1ccc(S(=O)(=O)N2CCOC2CNC(=O)C(=O)NCCc2c[nH]c3ccccc23)cc1 (stereo unspecified) | -2% | i | 0% | 0% | -165% | i
O=C(c1ccc(F)cc1)c1cc2ccc(O)cc2oc1=O | 1% | i | 10% | 2% | ? | i
O=C(NC1CC1)c1ccc(S(=O)(=O)NC2CCCCCC2)cc1 | -2% | i | 29% | 4%[38.3 µM] | -3% | 16µM*
CC(=O)Nc1ccc(Nc2cc(C)nc3c(-c4ccccc4)c(C)nn23)cc1 | 0% | i | -7% | 2% | -8% | i
CN(Cc1ccccc1)c1nc(N)nc(Cl)c1C=O | -5% | i | 28% | -1% | 4.6µM* | i
COc1cccc(CN(C)CC(=O)Nc2cc(S(=O)(=O)N3CCCC3)ccc2Cl)c1OC | 0% | ? | ? | 1% | 9% | 21µM*
CCOc1ccc(S(=O)(=O)NCc2cccnc2)cc1NC(=O)c1ccccc1F | -4% | 18µM* | 13µM* | 6% | 9.2µM* | ?
CC(=O)c1ccc(Nc2ccc(-c3ccccc3C)nn2)cc1 | -1% | i | 26µM* | 2% | 24% | i
Cc1ccc(-c2nnn3c2nc(Cl)c2ccccc23)cc1 | 1% | i | 4.1µM* | 2% | ? | i
SMILES | PTAP TSG101 blk | KB-3-1 tox | MCF10A rereplic | PINK1 expr mod | SW480 rerep | KB-V1 cytotox
COc1cc(C2c3c(-c4ccccc4O)n[nH]c3C(=O)N2Cc2ccco2)ccc1OCC(C)C (stereo unspecified) | · | ? | · | 10% | · | ?
O=C(Nc1ncnc2c1C(c1ccccc1)c1c(ccc3ccccc13)O2)c1ccccc1 (stereo unspecified) | -5% | 13µM* | ? | -1% | 12%[9.22 µM] | ?
C[n+]1ccc(/C=C/c2ccccc2O)c2ccccc21 | -3% | i | ? | -1% | 0% | ?
COc1ncc2nc(-c3cc(F)cc(F)c3)c(=O)n(Cc3cccs3)c2n1 | · | · | · | 1% | · | ·
O=C(Cn1cc([N+](=O)[O-])cn1)Nc1nc2ccccc2s1 | -9% | i | 21µM* | -1%[38.3 µM] | ? | i
CC(Oc1ccc(Cl)cc1Cl)C(=O)NNC(=O)c1ccncc1 (stereo unspecified) | 3% | i | -1% | -1% | -1% | i
Cc1noc(C)c1COc1ccc(C(=O)NCCc2ccccn2)cc1 | -5% | i | 3.3µM* | 9% | 5% | i
Cc1ccc(Cl)c(OCC(=O)Nc2ccccc2N2CCCCC2)c1 | 0% | i | ? | ? | 3.7µM* | i
Cc1cccc(OCCC(=O)OC(C)C(=O)Nc2ccc(Cl)cn2)c1 (stereo unspecified) | -6% | i | -2% | 3% | -13% | i
CC(C)c1ccc(CC(=O)N2CCC2(C)C(=O)Nc2ccc3c(c2)OCO3)cc1 (stereo unspecified) | · | ? | · | 3% | · | 21µM*
COc1cccc(NC(=O)CSC2=Nc3ccccc3C3=NC(CC(=O)NCc4ccc5c(c4)OCO5)C(=O)N23)c1 (stereo unspecified) | · | i | · | 5% | · | i
C=CC[C@@H](CC(=O)N[C@@H](CO)Cc1ccccc1)C(=O)N[C@H](COC(=O)[C@@H](CC=C)CC(=O)OC(C)(C)C)Cc1c[nH]c2ccccc12 | -4% | i | 16µM* | 7% | ? | i
COc1ccc(S(=O)(=O)N2CCCC2CNC(=O)C(=O)Nc2ccc(F)cc2)cc1 (stereo unspecified) | -3% | i | 3% | 3% | -172% | i
COc1cccc(Cn2c(=O)cc(C)c3c(C)nn(-c4ccc(C)cc4)c32)c1 | · | i | · | 4% | · | i
CCCCn1nc(NC(=O)COC)c2cc3cc(OC)ccc3nc21 | -4% | i | 9% | 3% | 15µM* | i
CCOC(=O)c1c(S(=O)(=O)N2CCC(C(=O)N3CCN(c4cccc(C)c4C)CC3)CC2)c(C)n(C)c1C | · | i | · | 0% | · | i
Cc1ccc(CNC(=O)C2CC(c3cccc(F)c3)=NO2)cc1 (stereo unspecified) | -2% | i | 5.8µM* | 6% | -4% | ?
CCOc1ccc(C(=S)NC2CCCCC2)cc1OC | · | i | ? | 1%[38.3 µM] | -3% | 16µM*
O=c1cc(CSc2ccc(Cl)cc2)nc(-c2ccccn2)[nH]1 | 0% | 13µM* | ? | 7% | 18% | i
CN(C)c1ccc(C(CNS(=O)(=O)c2ccc(Br)cc2)N2CCOCC2)cc1 (stereo unspecified) | · | i | · | -1% | · | i
O=C1N=C2SCCN2/C1=C\c1ccc(Cl)cc1 | -8% | i | 18µM* | -1% | 2% | ?

Screening data: PubChem BioAssay, National Center for Advancing Translational Sciences (NCATS)
